# Vaccinia mCherry – vaccinia inhibition (mCherry reporter); Vaccinia virus mCherry reporter infection, fluorescence; Potency, µM (highest dose often 36.5 µM), for the others: at the top dose activity change, negative = inhibition, most hits filed as inhibitors; AID 720579; 310,000 compounds, 0.63% hits; calls by dose curve; tested in A549 cells; also: potency is read from the fitted curve at half-maximal effect; nearly all actives have a fitted effect of over 35% in size
# VACV Venus inh – vaccinia inhibition (Venus reporter); Potency, µM (titrated, usually from 36.5 µM), inactives show at the top dose activity change, negative = inhibition, hits mostly inhibitors; 330,000 compounds, 0.46% hits; Vaccinia virus Venus reporter expression, fluorescence; calls by dose curve; tested in A549 cells; also: potency is read from the fitted curve at half-maximal effect; nearly all actives have a fitted effect of over 30% in size
# HCMV inh – inhibitors of human cytomegalovirus. AID 1259415. HFF cells, HCMV-luciferase reporter, 72 h; active compounds read low. 410,000 compounds, 4.5% hits. activity change, negative = inhibition, % at 57.5 µM; in the data active = activity change below about -60%; inconclusive = no clear call, values can overlap the other calls; inactive = above about -39%
#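 Two compound doses tested in HFFs infected with HCMV-luciferase, MOI 1 PFU/cell, 72 h at 37C. Lysate luminescence read with OneGlo; data normalized against buffer-only and 10uM Salinomycin inhibitor controls.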
# FMDV antiviral – foot and mouth disease virus antiviral activity. FMDV antiviral cell-based qHTS. Potency, µM (highest dose often 57.9 µM), inactives show at the top dose activity change, negative = inhibition, actives largely listed as inhibitors. 410,000 compounds, 1.2% hits. AID 1159524; calls by dose curve; tested in HEK293T cells; also: read-out not given here; potency is read from the fitted curve at half-maximal effect; nearly all actives have a fitted effect of over 45% in size
# HCV inhibitor – inhibitors of hepatitis C virus infection; Huh7.5.1 HCVcc-Cre infection, luciferase reporter, 44 h; Potency, µM (top dose mostly 41.8 µM), for the others: top-dose activity change, negative = inhibition, hits mostly inhibitors; 340,000 compounds, 3.4% hits; active = well fitted inhibition curve with a large enough effect; inconclusive = small, poorly fitted or top-dose-only effect, or another doubt; inactive = no such curve, though single readings can be large or run the other way; also: potency is read from the fitted curve at half-maximal effect
#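 1,000 cells/well; 4 h culture; + compound; + HCVcc-Cre (~0.5 moi); 44 h; luciferase substrate, RT 15 min; read 15 sec.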
# Starred values were filed as active, the others as inactive; i = inactive; ? = inconclusive; / = no result given; + = active, no number; [ ] = remark or other dose. A selection: hits, their analogues and other compounds. The true share with any hit is near 7.3%. % is scaled to controls: 0 for no effect and ±100 for the full control effect.
SMILES,Vaccinia mCherry,VACV Venus inh,HCMV inh,FMDV antiviral,HCV inhibitor
CCc1ccccc1NC(=O)CNC(=O)c1cccc(S(=O)(=O)N2CCN(Cc3ccccc3)CC2)c1,-6%,-21%,-25,-19%,10µM*
COc1cc2c(cc1OC)C(C(=O)O)C(c1ccc3c(c1)OCO3)N(C)C2=O (centres undefined),/,/,-3,/,/
Cc1ccc(S(=O)(=O)N2c3ccccc3OCC2c2ccccc2)cc1 (centres undefined),/,/,?,?,35µM*
CCCn1c(N)c(N(CCOC)C(=O)c2ccc(N3CCCC3=O)cc2)c(=O)[nH]c1=O,i,-8%,19,1%,8%
Cn1c(=O)c2cc(NC(=O)NCCc3cccs3)ccc2n1Cc1ccccc1,1%,1%,-77*,14%,/
COc1ccc(CNC(=O)C2CCCN(S(=O)(=O)c3ccc4c(ccn4C)c3)C2)c(OC)c1 (centres undefined),-15%,-10%,-33,-11%,/
CN(C)CCN1CCN(C2CN(Cc3ccc([N+](=O)[O-])cc3)S(=O)(=O)C2)CC1 (centres undefined),10%,9%,-2,-18%,/
Cc1ccc(OCC(=O)Nc2ccc(O)c(-c3nc4ccccc4o3)c2)cc1,-19%,?,-76*,?,6%
CCc1ccc(/C=N/NC(=O)c2cc(-c3ccccc3OC)nc3ccccc23)s1,-17%,-8%,44,-10%,-22%
C[C@H](O)[C@@H]1CN2CCc3c([nH]c4ccc(-c5ccc6c(c5)OCO6)cc34)[C@@H]2C[C@@H]1N(C)C(=O)NC1CCCCC1,?,?,-86*,-2%,/
CC(C)C[C@H](N)c1cn([C@@H](CCCCN)C(=O)N2CCNCC2)nn1,0.5µM*,0.79µM*,65,?,?
CCOC(=O)c1ccc(N2C(=O)C(O)=C(C(C)=O)C2c2ccccn2)cc1 (centres undefined),/,/,-16,-15%,9%
c1cn(-c2ncnc3ccc(-c4ccoc4)cc23)cn1,/,/,/,28µM*,/
C=C1NN(CC2CC2)C(=O)N1c1ccc(OCc2ccccc2)cc1,-26%,-14%,/,/,/
CCOc1cc(CNCCc2ccc(S(N)(=O)=O)cc2)ccc1OCc1ccc(Cl)cc1,/,11µM*,-103*,?,?
N#Cc1cccc(Nc2c3c(nc4ccccc24)CCC3)c1,-13%,-19%,-17,-14%,?
Cc1ccc2nc(SCC(=O)Nc3cc(C(F)(F)F)ccc3N3CCOCC3)[nH]c2c1,/,?,-89*,?,?
COc1ccccc1CNC(=O)CN1C(=O)COc2ccc(S(=O)(=O)N3CCCCC3)cc21,-1%,-4%,0,2%,-11%
COc1ccc(C(=O)NCC(c2ccc(N(C)C)cc2)N2CCOCC2)cc1 (centres undefined),7%,6%,-77*,4%,/
O=c1c2ccccc2nc(/C=C/c2ccc(O)c(O)c2)n1-c1ccccc1,/,/,78,?,-16%
O=[N+]([O-])c1ccc(Sc2ccccn2)nc1,?,?,20,-2%,7%
CC(=O)N1CCN(c2ccc(NC(=O)COc3ccc(Cl)cc3Cl)cc2)CC1,/,/,-64*,?,?
C[C@H]1CCC/C=C/[C@@H]2C[C@H](O)C[C@H]2[C@H](O)[C@H](S(=O)c2ccc(O)cc2)CC(=O)O1 (some centres undefined),?,?,-99*,-19%,0.56µM*
O=C1NC[C@H](Cc2ccccc2)N(CC2CCN(CCC34CC5CC(CC(C5)C3)C4)CC2)C1=O,-3%,?,-37,-15%,-4%
COc1cccc(-c2c(C(=O)N/N=C(\C)c3cccs3)nnn2-c2nonc2N)c1,/,/,+,-16%,?
SMILES,Vaccinia mCherry,VACV Venus inh,HCMV inh,FMDV antiviral,HCV inhibitor
CCSc1nnc(NC(=O)CSc2nc3c(c(=O)n2C)SC(C)C3)s1 (centres undefined),-10%,-8%,-85*,/,?
CN(CC(=O)NC1CCCc2ccccc21)S(=O)(=O)c1cccs1 (centres undefined),-12%,-16%,-74*,-10%,-28%
O=C(C(=O)N1CCC(c2ccccc2)CC1)c1ccc(F)c(F)c1,?,-5%,-62*,10%,/
O=C(Nc1cccc(Cl)c1)N1CCN(Cc2ccccc2)CC1,i,-19%,47,34%,-14%
O=C(NCCc1nc2ccccc2n1Cc1ccc(Cl)cc1Cl)c1ccco1,-27%,-26%,5,0%,/
O=S(=O)(Nc1ccc(N2CCCCC2)cc1)c1ccc(F)cc1F,-25%,-21%,-60*,-26%,?
O=C(Nc1ccc2nc(-c3ccccc3)oc2c1)c1ccco1,-19%,-4%,-11,-20%,10µM*
CCN1CCN(C(=S)c2ccc(-c3ccccc3)cc2)CC1,/,/,-81*,-28%,4%
O=C(Nc1ccc2oc(-c3ccccc3)nc2c1)c1cccs1,-22%,-25%,13,18%,?
Cc1cc(Cl)nc2ccccc12,-13%,0%,/,/,/
CC(=O)Nc1cccc(NC(=O)CSc2nc(C)c(C)c(C)c2C#N)c1,/,/,-12,?,2%
COc1ccccc1NC(=O)Cn1c(=O)n(-c2ccc(C)cc2)c(=O)c2ccc(C(=O)NCc3ccco3)cc21,-9%,-6%,-29,7%,/
Cc1cccc(-c2ccc3ncnc(NCc4cccs4)c3c2)c1,/,/,-76*,25µM*,/
CCN(CC)S(=O)(=O)c1ccc(C)c(NC(=S)N2CCN(c3ccccn3)CC2)c1,i,-7%,-40,-15%,22µM*
Cc1cc(C)c(S(=O)(=O)NCc2nc3nc(C)cc(C)n3n2)c(C)c1,-12%,-5%,5,-20%,2%
COc1cc(NC(=O)CSc2ccc(-c3sc(-c4ccccc4)nc3C)nn2)cc(OC)c1,-21%,-13%,15,-8%,/
O=C(N/N=C/C=C/c1ccccc1)c1n[nH]c2c1CCC2,?,?,-21,38%,-29%
CCCCn1c(N)c(N(CC(C)C)C(=O)C2CC(=O)N(c3ccc4c(c3)OCCO4)C2)c(=O)[nH]c1=O (centres undefined),-8%,-20%,-21,8%,?
O=[N+]([O-])c1ccc(N2CCOCC2)c2cccnc12,-14%,-28%,5,-15%,-4%
COc1ccccc1OCCC(=O)NNC(=O)c1ccccc1F,/,/,0,-8%,5%
CCN(CC)CCn1c2ccccc2c2cnc(N=CN(C)C)c(C#N)c21,/,?,-94*,-9%,?
O=C(CSc1nnc(Cn2nnc3ccccc32)o1)N(Cc1ccc(Cl)cc1)c1ccccc1,?,?,-2,?,6.3µM*
Cc1ccccc1Cn1cc(NC(=O)c2nn(C)cc2Cl)cn1,-16%,0%,?,34%,-1%
COc1ccc(-c2cc3nc(C)cc(N4CCN(C(=O)c5ccoc5)CC4)n3n2)cc1,-2%,-1%,-18,-19%,/
O=C(c1ccncc1)N1CC(=O)N2[C@H](CO)[C@H](c3ccc(Br)cc3)[C@@H]2C1,/,/,-13,/,/
COc1cc(NC(=O)CN(C)S(=O)(=O)c2ccc3c(c2)CCCC(=O)N3)cc(OC)c1OC,-3%,5%,-1,-22%,/
CCOC(=O)[C@]12Cc3ccccc3[C@H]1N(Cc1ccccc1)C(=O)c1cc(OC)ccc12,12%,-5%,12,?,/
CCOC(=O)c1c(NC(=O)COc2ncnc3ccccc23)sc(C(C)=O)c1C,i,-20%,14,-5%,7.1µM*

# From PubChem BioAssay
